The record followed here is PubChem BioAssay (NCI).

SMILES strings stand for the structures. The panel holds about 83,000 compounds, 20% with a hit somewhere; the sample as a whole holds those more often.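 Cells were grown in 96-well plates and exposed to the test compound at a single concentration for 48 hours; results are reported as percent growth, with values below 10 considered active.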 Active and inactive are the calls of the source.

The assay deals with PC-3 prostate. Briefly: NCI-60 one-dose screen, 48 h (100 = growth as untreated, 0 = no growth, -100 = all killed). The settings on record: 10 µM unless noted. The procedure: Growth inhibition of the PC-3 human tumor cell line is measured as a screen for anti-cancer activity. Cells are grown in 96 well plates and exposed to the test compound for 48 hours. Compounds are tested at a single concentration, which is 10^-5 M for most compounds. The reported endpoint is percent growth (GI% or GIPRCNT), where numbers from 0 - 100% represent growth inhibition, and numbers from -100% - 0 represent cell death. For example, a value of 40 represents 60% growth inhibition. A value of 0 means no net growth occurred over the course of the experiment. A value of -40 indicates 40% of cells at the beginning of the experiment died by the end of the experiment. A value of -100 means all cells are dead at the end of the experiment.
NCI-60 Human Tumor Cell Lines Screen was performed using the standard one-dose NCI protocol, which is described in more detail at https://dtp.cancer.gov/discovery_development/nci-60/default.htm.
Compounds with GIPRCNT values below 10 were considered active. Activity score was based on GIPRCNT using the following formula: […]
Score is 0 for GIPRCNT values of 100 or above, 50 for GIPRCNT values of 0, and 100 for GIPRCNT values of -100.
With `N#Cc1ccc2c(c1)C(=O)c1c-2n(CCCN)c(=O)c2cc([N+](=O)[O-])ccc12`, the growth was -74.4% (active).

Take `Cc1cc(C(=O)O)c(C)n1-c1cccc(C(=O)O)c1`: the growth was 98.4% (inactive).

With `CN(C)CC(C)(C)C(=O)/C=C/c1ccccc1`, the growth is -34.4% [25 µM] (active).

As to `Nc1ncnc2c1C(c1ccc(Br)cc1)c1sc3c(F)cccc3c1O2` (stereo not given), the growth is 87.4% (inactive).

On to `CCOC(=O)C1=C(c2ccccc2)N=C2SC=C(c3ccc(Cl)cc3)N2C1c1ccc(Br)cc1` (stereo not given), for which the growth was 40.6% (inactive).

As to `O=c1c2ccccc2n2cnc3ccc(Cl)c1c32`, the growth was 85.2% (inactive).

As for `COc1c(C(=O)Nc2ccc(C)c(Br)c2)ccc2ccccc12`, the growth was 87.7% (inactive).

With `COc1ccc(/C=N/C2=C(C#N)C(c3ccccc3)c3ccc4ccccc4c3O2)cc1` (stereo not given), the growth was 8.18% (active).

As for `C1CN(SSN2CCOCC2)CCO1`, the growth is 31.2% [100 µM] (inactive).

Take `O=C1NC2(Nc3ccccc31)C(=O)Nc1c(Cl)cc(Cl)cc12` (stereo not given): the growth is 103% (inactive).

Regarding `Cc1cccc(CNc2c3ccccc3nc3ccccc23)c1`, the growth was 24.9% (inactive).

As for `CCOC(=O)c1nn(-c2ccc(S(N)(=O)=O)cc2)c2nc(C)cc(=O)n12`, the growth was 101% (inactive).

Turning to `Cc1ccc(Nn2c(SCC(=O)Nc3nc(-c4ccccc4)cs3)nc(C)c2C)cc1`, the growth is 71.8% (inactive).

On to `Nc1cnc(C(=O)NNc2nc3cc(F)ccc3n3cccc23)cn1`, for which the growth was 47.2% (inactive).

In the case of `COc1cc2ncnc(Nc3ccc(F)c(Cl)c3)c2cc1OCC(=O)N1CCN(c2ccccc2)CC1`, the growth is 90.6% (inactive).

With `Cc1ccc(C)n1-c1ccccc1-n1c(C)ccc1C`, the growth is 98.7% (inactive).

For `O=c1c2cnn(-c3ccccc3)c2n2c(CN3CCOCC3)nnc2n1-c1ccccc1`, the growth is 78.2% (inactive).

Regarding `O=C(CSc1nc2ccc([N+](=O)[O-])cc2[nH]1)Nc1ccc([N+](=O)[O-])cc1`, the growth was 12.7% (inactive).

For the molecule `Nc1c(C(=O)Nc2ccncc2)sc2nc3c(cc12)C(O)CCC3` (stereo not given), the growth is 94.6% (inactive).

For the molecule `c1ccc(-c2oc(-c3ccccc3)c(CN3CCCCC3)c2CN2CCCCC2)cc1`, the growth was 19.6% (inactive).

For `COC(=O)/C=C1/SC(=Nc2ccc(C(F)(F)F)cc2)N(CCc2c[nH]c3ccc(O)cc23)C1=O`, the growth is -33.8% (active).

In the case of `Cc1cc(N2CCN(CC(=O)Nc3ccc4c(ccn4C)c3)CC2)nc(N2CCCCCC2)n1`, the growth was 82.8% (inactive).

As for `COC(=O)CC[C@@H]1O[C@@H](c2cccc(C(F)(F)F)c2)[C@@H](O)[C@H]1O`, the growth was 97.8% (inactive).

In the case of `CC(C)C1=NOC(=O)C1=Cc1cn(-c2ccccc2)nc1-c1ccc(F)cc1`, the growth is 38.5% (inactive).

For `NC(N)=NCCCCCNc1noc(Cc2c[nH]c3cc(Br)ccc23)n1`, the growth is 31.8% (inactive).

Consider `COc1ccc(/C=C(\C#N)n2nnc3ccc(Cl)cc32)cc1`, for which the growth was 63.7% (inactive).

`CSc1nc2ccccc2cc1/C=[N+](\[O-])c1ccccc1`: the growth was 40.9% (inactive).

In the case of `N#CC1=C(N)Oc2c(ccc3ccccc23)C1c1ccccc1` (stereo not given), the growth is 6.19% (active).

As to `C/C(Cc1ccc(Cl)cc1)=C(\c1ccc(O)cc1)c1ccc(Cl)cc1`, the growth was 71.8% (inactive).

As to `Cc1c2cnccc2c(C)c2c1c1cc(C#N)ccc1n2C`, the growth is -17.2% (active).

As to `O=C(CSc1oc(-c2ccccc2)nc1S(=O)(=O)c1ccccc1)Nc1ccc(F)cc1`, the growth is 52.7% (inactive).

With `CCn1c(SCC(=O)N/N=C(\C)c2ccc(Cl)cc2)nc2c1c(=O)n(C)c(=O)n2C`, the growth is 97.5% (inactive).

Regarding `Cc1cc(N2CCN(CCNc3ccnc4cc(Cl)ccc34)CC2)nc(N2CCOCC2)n1`, the growth is 65.1% (inactive).

Take `O=C(Nc1ccccc1O)c1ccc(CNC(=O)c2sccc2Nc2ccnc(C(F)(F)F)c2)cc1`: the growth is 35.2% (inactive).

On to `COc1cc(-c2nc3sccn3c2-c2ccnc(NCCNS(=O)(=O)c3ccccc3)n2)ccc1F`, for which the growth is 30.9% (inactive).

Take `CN1CCN(c2cc(Nc3cc(C4CC4)[nH]n3)nc(Nc3ccc(CC(=O)NCc4cccc(F)c4)cc3)n2)CC1`: the growth was 47.4% (inactive).

For the molecule `O=C(Nc1nc2cc(C(=O)N3CCN(C(c4ccccc4)c4ccccc4)CC3)ccc2o1)c1ccc(NC2CCCCC2)c([N+](=O)[O-])c1`, the growth is 53.9% (inactive).

Turning to `COC(=O)c1c2c(c(C)[n+]([O-])c1C)C(=O)C(NCc1cccc(OC)c1)=CC2=O`, the growth is 6.62% (active).

For the molecule `C=CC[Se]C(=O)Cc1c(C)n(C(=O)c2ccc(Cl)cc2)c2ccc(OC)cc12`, the growth was -36% (active).

Turning to `CCN1C(=S)N(c2ccccc2)C2C1NN=c1s/c(=C3\C(=O)N(C(C)C)c4ccccc43)c(=O)n12` (stereo not given), the growth was 79.3% (inactive).
